Data published in PubChem BioAssay (NCATS).
Where “and” joins values, the source holds several entries; their conditions need not be identical. Identical values can stand only once. Inconclusive results are not listed. Unmarked numbers belong to inactive results. The call rests on the fitted dose curve; in most records, active means well fitted curve in the direction sought with a large enough effect; inconclusive means small, poorly fitted or top-dose-only effect, or another doubt; inactive means no such curve, though single readings can be large; an effect the other way counts as inactive or inconclusive.

Assay: qHTS Assay for Identifying Gametocytocidal Compounds (AID 743244);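 further: actives lower the fluorescent signal which means gametocytes are killed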
Conditions: P. falciparum 3D7 stage III-V gametocytes, alamarBlue, 72 h; max response: stronger effect = lower value
Procedure, shortened: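 Stage III–V gametocytes of P. falciparum 3D7 were seeded at 20,000 cells/well onto pre-dispensed compounds. After 72 h, 37 °C, 5% CO2, alamarBlue was added for another 24 h.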
On the % scale 0 is the no-effect control and ±100 the full control effect.

Compound | max response
C[C@H](O)CN(C)C | -4.88%
C[C@@H]1C/C=C/C=C/C=C/C=C/[C@H](O[C@@H]2O[C@H](C)[C@@H](O)[C@H](N)[C@@H]2O)C[C@@H]2O[C@](O)(C[C@@H](O)C[C@H]3O[C@@H]3/C=C/C(=O)O1)C[C@H](O)[C@H]2C(=O)O | 15.6%
COc1ccc(/C=N/NC(=O)c2ccncc2)c(C(=O)O)c1OC | 9%
FC(F)OC(Cl)C(F)(F)F (stereo unspecified) | -3.13%
O=C(O)/C=C/c1ccccc1 | 0.36%
O=P(O)(O)OP(=O)(O)O | 2.77%
O=S(=O)(O)CC(S)CS (stereo unspecified) | 3.76%
CCCOC(=O)c1ccccc1O | -13%
O=C1c2c(O)cccc2[C@H]([C@@H]2O[C@H](CO)[C@@H](O)[C@H](O)[C@H]2O)c2cc(CO)cc(O)c21 | -5.95% and -4.23%
O=P(O)(O)OP(=O)(O)OP(=O)(O)O | 1.26%
CN1CCC(OC(=O)C(Oc2ccc(Cl)cc2)Oc2ccc(Cl)cc2)CC1 | 32.5%
CC(=O)N[C@@H]1C(O[C@H]2O[C@H](C(=O)O)C(O)[C@H](O)[C@H]2O)[C@H](O)[C@@H](CO)O[C@H]1O[C@@H]1C(C(=O)O)O[C@@H](O[C@H]2[C@H](O)[C@@H](CO)OC(O)[C@@H]2NC(C)=O)[C@H](O)[C@H]1O (stereo partly specified) | -1.86%
NC[C@H]1O[C@H](O[C@H]2[C@H](O)[C@@H](O[C@H]3O[C@H](CO)[C@@H](O)[C@H](N)[C@H]3O)[C@H](N)C[C@@H]2N)[C@H](O)[C@@H](O)[C@@H]1O | 19.4%
Nc1nc(/C(=C/CC(=O)O)C(=O)N[C@@H]2C(=O)N3C(C(=O)O)=CCS[C@H]23)cs1 | -2.9%
NC(=O)C1c2ccccc2CCc2ccccc21 | -4.56%
C=C1CC[C@H](O)C/C1=C\C=C1/CCC[C@]2(C)[C@@H]([C@H](C)CCCC(C)C)CC[C@@H]12 | 7.84%
COC1=C(OC)C(=O)C(C/C=C(\C)CC/C=C(\C)CC/C=C(\C)CC/C=C(\C)CC/C=C(\C)CC/C=C(\C)CC/C=C(\C)CC/C=C(\C)CC/C=C(\C)CCC=C(C)C)=C(C)C1=O | 1.6% and -2.73%
c1ccc(-n2cnnn2)cc1 | 0.811%
CC1CCCCN1CCCOC(=O)c1ccccc1 (stereo unspecified) | 6.88%

Compound | max response
N=C(N)c1ccc(/C=C/c2ccc(C(=N)N)cc2O)cc1 | 21.7%
CN(Cc1ccccc1)Cc1ccccc1 | 1.68%
CC(=O)NCCCS(=O)(=O)O | 7.56%
CCCc1ccc(C(=O)O)cc1 | 0.792%
O=C1NC(=O)[C@H]2[C@@H]1[C@@H]1C=C[C@H]2C1 | -6.7%
CCN(CC)CCOC(=O)c1cccnc1 | 6.67%
O=C(O)Cc1cc(I)c(Oc2ccc(O)c(I)c2)c(I)c1 | 10.9%
O=C(O)/C=C/C(=O)Nc1ccc(S(=O)(=O)Nc2nccs2)cc1 | 0.278%
CN1CCc2c(c3ccccc3n2Cc2ccccc2)C1 | 9.99%
Cc1cc(O)c2c(c1)O[C@@]1(C)CC[C@H]3C(C)(C)CCCC34CO[C@@H]2[C@H]41 (stereo partly specified) | 20.1%
CC1(O)CCC(C(C)(C)O)CC1 (stereo unspecified) | 5.51%
CN[C@@H]1[C@@H](O)[C@@H](O[C@@H]2[C@@H](O)[C@H](OC3OC(CN)=CCC3N)[C@@H](N)C[C@H]2N)OC[C@]1(C)O (stereo partly specified) | -3.17%
CC1(C)S[C@@H]2[C@H](N3C(=O)C(c4ccccc4)NC3(C)C)C(=O)N2[C@H]1C(=O)O (stereo partly specified) | 5.31%
Nc1nc(NC2CC2)c2ncn([C@@H]3C=C[C@@H](CO)C3)c2n1 | 15.8%
CCN(CC)C(=O)c1cccnc1 | -8.37%
C[C@@H]1O[C@@H](OC[C@H]2O[C@@H](Oc3c(-c4ccc(OCCO)c(OCCO)c4)oc4cc(OCCO)cc(O)c4c3=O)[C@H](O)[C@@H](O)[C@@H]2O)[C@H](O)[C@H](O)[C@H]1O | 6.8%
Cc1ncc(C[n+]2csc(CCO)c2C)c(N)n1 | 2.57%
Nc1ncnc2c1ncn2CCOCP(=O)(O)O | -0.768%
Cc1ccc(S(=O)(=O)NC(=O)N[C@@H](C)Cc2ccccc2)cc1 | 23.6%

Assay: qHTS assay to identify small molecule inhibitors of chordoma cells - UCH-1 (AID 1259355); further: nearly all actives have a fitted effect of over 55% in size
Conditions: UCH-1 chordoma viability, CellTiter-Glo, 48 h, combination, with auranofin plus four topoisomerase inhibitors; series mostly up to 46.1 µM; activity, negative = inhibition: at the top concentration
Procedure, shortened: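 800 cells/well, overnight attach; compounds pinned at 15 concs, then auranofin/camptothecin/doxorubicin/rubitecan/topotecan combo added; 48hr 37 C, 5% CO2; CellTiter-Glo, 30min RT, luminescence.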

Compound | activity, negative = inhibition
C[C@H](O)CN(C)C | -3.84%
C[C@@H]1C/C=C/C=C/C=C/C=C/[C@H](O[C@@H]2O[C@H](C)[C@@H](O)[C@H](N)[C@@H]2O)C[C@@H]2O[C@](O)(C[C@@H](O)C[C@H]3O[C@@H]3/C=C/C(=O)O1)C[C@H](O)[C@H]2C(=O)O | -0.167%
COc1ccc(/C=N/NC(=O)c2ccncc2)c(C(=O)O)c1OC | -0.361%
FC(F)OC(Cl)C(F)(F)F (stereo unspecified) | -4.75%
O=C(O)/C=C/c1ccccc1 | -14.8%
O=P(O)(O)OP(=O)(O)O | -10.3%
O=S(=O)(O)CC(S)CS (stereo unspecified) | 8.46%
CCCOC(=O)c1ccccc1O | 0.442%
O=C1c2c(O)cccc2[C@H]([C@@H]2O[C@H](CO)[C@@H](O)[C@H](O)[C@H]2O)c2cc(CO)cc(O)c21 | -14.7%
O=P(O)(O)OP(=O)(O)OP(=O)(O)O | 5.42%
CN1CCC(OC(=O)C(Oc2ccc(Cl)cc2)Oc2ccc(Cl)cc2)CC1 | -2.89%
CC(=O)N[C@@H]1C(O[C@H]2O[C@H](C(=O)O)C(O)[C@H](O)[C@H]2O)[C@H](O)[C@@H](CO)O[C@H]1O[C@@H]1C(C(=O)O)O[C@@H](O[C@H]2[C@H](O)[C@@H](CO)OC(O)[C@@H]2NC(C)=O)[C@H](O)[C@H]1O (stereo partly specified) | -0.149%
NC[C@H]1O[C@H](O[C@H]2[C@H](O)[C@@H](O[C@H]3O[C@H](CO)[C@@H](O)[C@H](N)[C@H]3O)[C@H](N)C[C@@H]2N)[C@H](O)[C@@H](O)[C@@H]1O | -10.8% [at 20.6 µM]
Nc1nc(/C(=C/CC(=O)O)C(=O)N[C@@H]2C(=O)N3C(C(=O)O)=CCS[C@H]23)cs1 | -19.6%
NC(=O)C1c2ccccc2CCc2ccccc21 | -6.75%
C=C1CC[C@H](O)C/C1=C\C=C1/CCC[C@]2(C)[C@@H]([C@H](C)CCCC(C)C)CC[C@@H]12 | -15.4%
COC1=C(OC)C(=O)C(C/C=C(\C)CC/C=C(\C)CC/C=C(\C)CC/C=C(\C)CC/C=C(\C)CC/C=C(\C)CC/C=C(\C)CC/C=C(\C)CC/C=C(\C)CCC=C(C)C)=C(C)C1=O | -1.43%
c1ccc(-n2cnnn2)cc1 | -19.5%
CC1CCCCN1CCCOC(=O)c1ccccc1 (stereo unspecified) | -3.41%

Compound | activity, negative = inhibition
N=C(N)c1ccc(/C=C/c2ccc(C(=N)N)cc2O)cc1 | -26.7%
CN(Cc1ccccc1)Cc1ccccc1 | -7.09%
CC(=O)NCCCS(=O)(=O)O | -17.9%
CCCc1ccc(C(=O)O)cc1 | -27%
O=C1NC(=O)[C@H]2[C@@H]1[C@@H]1C=C[C@H]2C1 | 0.584%
CCN(CC)CCOC(=O)c1cccnc1 | 1.01%
O=C(O)Cc1cc(I)c(Oc2ccc(O)c(I)c2)c(I)c1 | 3.45% [at 20.6 µM]
O=C(O)/C=C/C(=O)Nc1ccc(S(=O)(=O)Nc2nccs2)cc1 | -3.03%
CN1CCc2c(c3ccccc3n2Cc2ccccc2)C1 | 9.64% [at 20.6 µM]
Cc1cc(O)c2c(c1)O[C@@]1(C)CC[C@H]3C(C)(C)CCCC34CO[C@@H]2[C@H]41 (stereo partly specified) | -15.4%
CC1(O)CCC(C(C)(C)O)CC1 (stereo unspecified) | -0.361%
CN[C@@H]1[C@@H](O)[C@@H](O[C@@H]2[C@@H](O)[C@H](OC3OC(CN)=CCC3N)[C@@H](N)C[C@H]2N)OC[C@]1(C)O (stereo partly specified) | -17.5% [at 20.6 µM]
CC1(C)S[C@@H]2[C@H](N3C(=O)C(c4ccccc4)NC3(C)C)C(=O)N2[C@H]1C(=O)O (stereo partly specified) | -10.7%
Nc1nc(NC2CC2)c2ncn([C@@H]3C=C[C@@H](CO)C3)c2n1 | -9.51%
CCN(CC)C(=O)c1cccnc1 | -8.47%
C[C@@H]1O[C@@H](OC[C@H]2O[C@@H](Oc3c(-c4ccc(OCCO)c(OCCO)c4)oc4cc(OCCO)cc(O)c4c3=O)[C@H](O)[C@@H](O)[C@@H]2O)[C@H](O)[C@H](O)[C@H]1O | -3.46%
Cc1ncc(C[n+]2csc(CCO)c2C)c(N)n1 | 7.14% [at 20.6 µM]
Nc1ncnc2c1ncn2CCOCP(=O)(O)O | -10.3%
Cc1ccc(S(=O)(=O)NC(=O)N[C@@H](C)Cc2ccccc2)cc1 | -7.08%
